Drawing on PubChem BioAssay, this text covers growth inhibition, inhibition and outcome for 20 compounds.

Molecules are shown by their SMILES. Values without a mark were called inactive. For some of these results: Entries with a potency or affinity are not part of this list. Activity calls are given as the source filed them. Unless noted, the rule behind the calls is not given here.

Assay [1] in a line: antimalarial activity against Dd2 strain (AID 2302;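 active = growth inhibition above 50% at the single 2 µM test dose, taken to imply half-maximal potency below 2 µM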;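 note: 0% = DMSO untreated growth and 100% = chloroquine plus artemisinin killed control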). The settings on record: P. falciparum Dd2 in RBCs, LDH growth readout, 72 h; at 2 µM; active compounds read high.
Assay [2] is described as follows: HepG2 cytotoxicity, primary screen, cytotoxicity control for P. falciparum antimalarial project, cell-based, ATP luminescence (AID 2303;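 active = inhibition above 50%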;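 note: 0% = DMSO wells and 100% = digitonin-killed cells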). The settings on record: HepG2 viability, 24-48 h, at 10 µM, active compounds read high.
The target in assay [3] is L-lactate dehydrogenase (Plasmodium falciparum (isolate CDC / Honduras)) (UniProt Q27743). The experiment in a line: PfLDH activity inhibition – cell lysate, 3D7 strain, counter-screen for P. falciparum growth inhibition project (AID 2304).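 Note: 0% = vehicle and 100% = reference inhibitor.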 The settings on record: P. falciparum 3D7 crude extract, LDH APAD/NBT absorbance; at 2 µM; active compounds read high.
Assay [4] is described as follows: inhibition of 3D7 malaria parasite growth – strain 3D7 (AID 2306).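 Note: 0% = DMSO wells and 100% = chloroquine plus artemisinin control wells.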 The settings on record: P. falciparum 3D7 erythrocytic growth, LDH absorbance, 72 h; at 2 µM; active compounds read high.
The target in assay [5] is Calcium-dependent protein kinase 1 (Plasmodium falciparum (isolate 3D7)) (UniProt P62344). The experiment in a line: PfCDPK1 kinase inhibitors, biochemical, TCAMS library (AID 1159585; cut-off not given, nearly all actives have IC50 up to about 0.98 µM;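 note: inhibitors leave more ATP so luminescence rises with inhibition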). The settings on record: recombinant PfCDPK1, Kinase-Glo ATP depletion luminescence.
Assay [6] addresses Plasmodium falciparum protein kinase 6 (PK6, PF3D7_1337100) (UniProt Q8IDW1). Kind of assay: PfPK6 kinase inhibitors, biochemical, TCAMS library (AID 1159586). The settings on record: recombinant PfPK6, Kinase-Glo ATP depletion luminescence.
In assay [7] the target is Protein kinase 7 (PK7), Plasmodium falciparum 3D7 (PF3D7_0213400) (UniProt Q7YTF7). Kind of assay: inhibition of Plasmodium PK7 catalytic activity – biochemical, TCAMS antimalarial set, Kinase-Glo luminescence (AID 1159587). The settings on record: recombinant PfPK7, Kinase-Glo ATP depletion luminescence.
Assay [8] deals with Calcium-dependent protein kinase 4 (Plasmodium falciparum (isolate 3D7)) (UniProt Q8IBS5). Kind of assay: PfCDPK4 kinase inhibitors, biochemical, TCAMS library (AID 1159588; cut-off not given, nearly all actives have IC50 up to about 0.91 µM). The settings on record: recombinant PfCDPK4, Kinase-Glo ATP depletion luminescence.
Sequence of Calcium-dependent protein kinase 4 (Plasmodium falciparum (isolate 3D7)) (Q8IBS5 whole entry, looked up): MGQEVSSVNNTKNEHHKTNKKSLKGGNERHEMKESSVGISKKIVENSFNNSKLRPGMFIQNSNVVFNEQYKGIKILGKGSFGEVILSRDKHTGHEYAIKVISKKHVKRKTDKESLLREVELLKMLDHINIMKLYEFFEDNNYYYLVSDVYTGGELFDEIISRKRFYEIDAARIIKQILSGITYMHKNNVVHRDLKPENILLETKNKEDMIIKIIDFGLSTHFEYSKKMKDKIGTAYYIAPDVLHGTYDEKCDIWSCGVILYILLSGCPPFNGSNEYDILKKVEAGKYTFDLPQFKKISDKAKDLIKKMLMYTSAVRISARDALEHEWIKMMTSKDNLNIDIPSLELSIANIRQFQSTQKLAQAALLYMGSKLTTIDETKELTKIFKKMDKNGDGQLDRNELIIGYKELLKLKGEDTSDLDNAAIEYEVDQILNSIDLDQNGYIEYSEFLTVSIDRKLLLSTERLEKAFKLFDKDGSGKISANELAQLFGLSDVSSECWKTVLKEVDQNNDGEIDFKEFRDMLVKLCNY

Sequence of Protein kinase 7 (PK7), Plasmodium falciparum 3D7 (PF3D7_0213400) (Q7YTF7 1-343): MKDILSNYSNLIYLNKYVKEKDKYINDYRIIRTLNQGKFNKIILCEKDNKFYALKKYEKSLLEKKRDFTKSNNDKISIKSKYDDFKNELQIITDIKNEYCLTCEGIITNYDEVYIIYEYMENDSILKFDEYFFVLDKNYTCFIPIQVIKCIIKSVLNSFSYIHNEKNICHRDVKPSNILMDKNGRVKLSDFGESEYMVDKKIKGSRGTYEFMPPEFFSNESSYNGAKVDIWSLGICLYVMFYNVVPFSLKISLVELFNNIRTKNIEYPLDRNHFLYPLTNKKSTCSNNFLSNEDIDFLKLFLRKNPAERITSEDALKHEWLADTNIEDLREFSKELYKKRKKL
Sequence of L-lactate dehydrogenase (Plasmodium falciparum (isolate CDC / Honduras)) (Q27743 whole entry, looked up): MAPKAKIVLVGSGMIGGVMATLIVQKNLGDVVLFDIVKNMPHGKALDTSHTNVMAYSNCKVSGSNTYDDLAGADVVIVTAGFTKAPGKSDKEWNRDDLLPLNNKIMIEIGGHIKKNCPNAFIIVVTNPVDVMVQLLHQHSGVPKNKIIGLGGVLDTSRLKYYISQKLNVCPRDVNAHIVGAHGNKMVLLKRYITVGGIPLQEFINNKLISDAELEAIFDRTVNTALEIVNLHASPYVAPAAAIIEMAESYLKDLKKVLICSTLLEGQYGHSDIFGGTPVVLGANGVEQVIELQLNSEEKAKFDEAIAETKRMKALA
Sequence of Plasmodium falciparum protein kinase 6 (PK6, PF3D7_1337100) (Q8IDW1 1-305): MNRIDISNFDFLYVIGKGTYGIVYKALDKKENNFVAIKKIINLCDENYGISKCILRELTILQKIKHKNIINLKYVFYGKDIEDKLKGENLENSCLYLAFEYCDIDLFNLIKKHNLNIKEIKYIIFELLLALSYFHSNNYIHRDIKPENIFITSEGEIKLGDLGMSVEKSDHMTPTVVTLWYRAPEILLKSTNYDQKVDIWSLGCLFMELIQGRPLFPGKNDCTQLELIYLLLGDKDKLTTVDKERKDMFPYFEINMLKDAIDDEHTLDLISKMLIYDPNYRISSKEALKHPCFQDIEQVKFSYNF
Sequence of Calcium-dependent protein kinase 1 (Plasmodium falciparum (isolate 3D7)) (P62344 whole entry, looked up): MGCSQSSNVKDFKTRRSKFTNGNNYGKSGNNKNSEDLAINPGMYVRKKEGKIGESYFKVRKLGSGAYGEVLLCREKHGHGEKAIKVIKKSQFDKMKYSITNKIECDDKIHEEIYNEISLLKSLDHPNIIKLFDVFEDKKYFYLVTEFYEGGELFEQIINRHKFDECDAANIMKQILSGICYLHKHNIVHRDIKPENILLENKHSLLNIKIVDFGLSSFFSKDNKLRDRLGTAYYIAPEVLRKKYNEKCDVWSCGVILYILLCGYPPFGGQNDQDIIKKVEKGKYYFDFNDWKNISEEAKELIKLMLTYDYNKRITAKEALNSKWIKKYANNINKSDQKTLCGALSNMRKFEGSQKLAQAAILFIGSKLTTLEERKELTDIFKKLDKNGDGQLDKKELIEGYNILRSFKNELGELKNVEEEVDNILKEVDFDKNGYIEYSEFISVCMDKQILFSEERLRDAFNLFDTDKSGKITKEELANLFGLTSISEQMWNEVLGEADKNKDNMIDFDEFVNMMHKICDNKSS

For `Cc1cc(NN=Cc2cccc(Cl)c2)c2cc(F)ccc2n1`, the values for the growth inhibition in assay [1] and in assay [4] were 100% (active) and 101% (active), respectively. For the same compound, the inhibition was 1% in assay [2] and -5% in assay [3]. Further, the result in assay [5], in assay [6], in assay [7] and in assay [8] was inactive.

As to `O=C(Nc1ccc(S(=O)(=O)N2CCOCC2)cc1)c1cc(-c2cc(Cl)ccc2O)n[nH]1`, the growth inhibition in assay [1] was 59% (active); in assay [4], 96% (active). Further, the inhibition in assay [2] is 40%; in assay [3], -3%. The outcome in assay [5], in assay [6], in assay [7] and in assay [8] was inactive.

`COc1ccc2nccc([C@@H](O)CN3CCC(NCc4nc5c(C#N)cccc5[nH]4)CC3)c2c1`: the growth inhibition was 9% in assay [1] and 96% (active) in assay [4]. For the same compound, the inhibition was -3% in assay [2] and -5% in assay [3]. Further, the outcome in assay [5], in assay [6], in assay [7] and in assay [8] was inactive.

In the case of `COc1ccc2nc(C)cc(NN=Cc3ccncc3)c2c1`, the growth inhibition in assay [1] is 68% (active); in assay [4], 102% (active). Moreover, the inhibition in assay [2] was 6%; in assay [3], 1%. Besides, the result in assay [5], in assay [6], in assay [7] and in assay [8] was inactive.

With `O=[N+]([O-])c1cccc(CNC2CCN(Cc3ccc4ccccc4c3)CC2)c1`, the results for the growth inhibition in assay [1] and in assay [4] were 22% and 100% (active), respectively. Further, the results for the inhibition in assay [2] and in assay [3] were 12% and -3%, respectively. Moreover, the result in assay [5], in assay [6], in assay [7] and in assay [8] was inactive.

Take `CCN(CC)CCN(Cc1ccc(-c2ccc(C(F)(F)F)cc2)cc1)C(=O)Cn1c(CCc2cccc(F)c2F)cc(=O)cc1-c1ccccc1`: the results for the growth inhibition in assay [1] and in assay [4] were 64% (active) and 94% (active), respectively. The inhibition is 33% in assay [2] and -2% in assay [3]. Besides, the result in assay [5], in assay [6], in assay [7] and in assay [8] was inactive.

Turning to `O=C(Cc1cnc[nH]1)Nc1cccc(-c2ccc(-c3nc4ccccc4[nH]3)cc2)c1`, the results for the growth inhibition in assay [1] and in assay [4] were 72% (active) and 99% (active), respectively. Also, the inhibition in assay [2] was 7%; in assay [3] it was -1%. The outcome in assay [5], in assay [6], in assay [7] and in assay [8] was inactive.

As to `Cc1[nH]c(C)c(-c2ccc(-c3ccccc3F)nc2)c(=O)c1Cl`, the growth inhibition in assay [1] and in assay [4] was 97% (active) throughout. Besides, the inhibition in assay [2] is 7%; in assay [3], 6%. The result in assay [5], in assay [6], in assay [7] and in assay [8] was inactive.

Consider `COc1cc2c(cc1NS(=O)(=O)c1ccc(OCc3ccc(Br)cc3)cc1)CCN(C1CCC1)CC2`, for which the growth inhibition in assay [1] is 30%; in assay [4] it was 94% (active). In addition, the inhibition is 36% in assay [2] and 2% in assay [3]. Further, the outcome in assay [5], in assay [6], in assay [7] and in assay [8] was inactive.

Take `Cc1c(S(=O)(=O)Nc2cccc(CCN3CCCCC3CCN3CCCC3)c2)sc2ccc(Cl)cc12` (stereo not given): the values for the growth inhibition in assay [1] and in assay [4] were 10% and 93% (active), respectively. The values for the inhibition in assay [2] and in assay [3] were 22% and 0%, respectively. Also, the outcome in assay [5], in assay [6], in assay [7] and in assay [8] was inactive.

With `COc1ccc(CNCC2CCC(CNCCc3ccccc3)CC2)cc1Cl` (stereo not given), the growth inhibition in assay [1] was 29%; in assay [4], 100% (active). Moreover, the figures for the inhibition in assay [2] and in assay [3] were 23% and -2%, respectively. For the same compound, the result in assay [5], in assay [6], in assay [7] and in assay [8] was inactive.

Regarding `CCCC(C)N(Cc1ccc(C(C)(C)C)cc1)C(=O)c1cccc(C#N)c1` (stereo not given), the growth inhibition in assay [1] is 45%; in assay [4], 86% (active). Also, the inhibition in assay [2] was 14%; in assay [3], -9%. The result in assay [5], in assay [6], in assay [7] and in assay [8] was inactive.

Regarding `N#Cc1ccc(Cn2ccc3c4c(N)nc(N)nc4ccc32)cc1`, the values for the growth inhibition in assay [1] and in assay [4] were 95% (active) and 92% (active), respectively. In addition, the inhibition was 64% (active) in assay [2] and 0% in assay [3]. Besides, the result in assay [5], in assay [6], in assay [7] and in assay [8] was inactive.

On to `O=C(Nc1cccc(CN2CCN(Cc3ccc(O)cc3)CC2)c1)c1cc2ccccc2s1`, for which the growth inhibition was 26% in assay [1] and 100% (active) in assay [4]. For the same compound, the results for the inhibition in assay [2] and in assay [3] were 15% and -4%, respectively. Further, the result in assay [5], in assay [6], in assay [7] and in assay [8] was inactive.

Regarding `COc1cc2nccc(Nc3ccc(OCc4ccccc4)cc3)c2cc1OC`, the growth inhibition in assay [1] was 99% (active); in assay [4] it was 101% (active). The inhibition is 35% in assay [2] and 1% in assay [3]. The result in assay [5], in assay [6], in assay [7] and in assay [8] was inactive.

As for `Cc1cc(N(C)CCCN2CCCCC2)nc(Nc2ccc(Cl)cc2)n1`, the growth inhibition in assay [1] is 82% (active); in assay [4] it was 101% (active). Further, the inhibition is 7% in assay [2] and -3% in assay [3]. The result in assay [5], in assay [6], in assay [7] and in assay [8] was inactive.

With `CC(C)COc1ccc(Cl)cc1Cc1nc(-c2nc3ccc(CN(C)C)cc3[nH]2)co1`, the values for the growth inhibition in assay [1] and in assay [4] were 87% (active) and 97% (active), respectively. The inhibition in assay [2] is 14%; in assay [3], 5%. In addition, the outcome in assay [5], in assay [6], in assay [7] and in assay [8] was inactive.

Take `CCCCCCNC(=O)C(N)CCCC(N)C(=O)NCCCCCC` (stereo not given): the growth inhibition was -5% in assay [1] and 99% (active) in assay [4]. Further, the inhibition in assay [2] and in assay [3] was -2% each time. Besides, the result in assay [5], in assay [6], in assay [7] and in assay [8] was inactive.

`CC(=O)Nc1ccc(CN2CCC(NC(=O)c3ccc(-c4cccc(C(F)(F)F)c4)s3)CC2)cc1`: the growth inhibition in assay [1] is 16%; in assay [4], 100% (active). For the same compound, the inhibition was 35% in assay [2] and -3% in assay [3]. In addition, the outcome in assay [5], in assay [6], in assay [7] and in assay [8] was inactive.

Turning to `CCc1cccc(-n2c(=O)c3cccnc3n2CC(=O)NCc2ccccc2Cl)c1`, the growth inhibition in assay [1] was 19%; in assay [4], 98% (active). Also, the inhibition is 25% in assay [2] and -8% in assay [3]. For the same compound, the outcome in assay [5], in assay [6], in assay [7] and in assay [8] was inactive.
